HT1080-NT tox = kills 2HG-producing HT-1080-NT fibrosarcoma cells; HT-1080-NT fibrosarcoma viability, CellTiter-Glo ATP luminescence, 48 h; Potency, µM (top dose mostly 46.1 µM), for inactives: top-dose activity, negative = less viability, most hits filed as cytotoxic; 360,000 tested, 1.6% active;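 note: NT is the 2HG producing partner of a matched IDH1 knockdown line; potency is the fitted concentration of half-maximal effect; 0% = DMSO-treated cells and -100% = media-only wells without cells; nearly all actives have a fitted effect of over 55% in size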
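750 cells/well, RPMI + 5% FBS; 2 h settle, compound pin-transfer, 48 h at 37 degrees C. CellTiter-Glo 10 min RT, luminescence. Normalized to DMSO and media-only wells.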
HT1080 IDH1KD tx = toxicity to HT-1080 IDH1 knockdown cells (counter line); AID 686971; HT-1080 IDH1 knockdown viability, ATP luminescence, 48 h; 360,000 tested, 2% active; Potency, µM (top dose mostly 46.1 µM), without a hit: at the highest dose activity, negative = toxicity, actives largely listed as cytotoxic;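 note: potency is the fitted concentration of half-maximal effect; 0% = DMSO wells and -100% = cell-free medium wells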
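Knockdown cells (IDH1KD HT-1080) received compounds 2 h after plating at 750 cells/well and were kept 48 h at 37 °C in 5% FBS RPMI. A CellTiter-Glo luminescence read gave % activity for curve fitting.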
DT40 TDP1 CPT = DT40-hTDP1 cell growth loss with CPT. AID 686979. Potency, µM (top dose mostly 46.2 µM), inactives show top-dose activity change, negative = growth inhibition, actives largely listed as inhibitors. 420,000 tested, 12% active. chicken DT40 Tdp1-/-;hTDP1 cells + 20 nM CPT, ATP luminescence, 48 h; note: potency is the fitted concentration of half-maximal effect; nearly all actives have a fitted effect of over 55% in size
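Chicken DT40 Tdp1-/- cells stably complemented with human TDP1 were seeded at 400 cells/well in medium containing 20 nM camptothecin, exposed to pin-transferred compounds, and grown at 37 °C for at least 48 hr. Viability was read as ATP luminescence.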
IL-1B inflam inh = blocks inflammasome-driven IL-1 beta release. 360,000 tested, 4.7% active. activity change, % at 57.5 µM. THP-1 LPS/ATP IL-1B secretion, AlphaLISA, 16 h; hits give low values; in the data active = activity change below about -50%; inconclusive = mostly about -30% to -49%
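Secreted IL-1B measured by AlphaLISA bead assay after 16 h compound exposure of THP-1 cells; compounds (final up to 57.5 uM) added 1 h before LPS (250 ng/mL) and ATP (1.25 mM) stimulation; lower signal means less secretion.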
TDP1 cell noCPT = qHTS for Inhibitors of human tyrosyl-DNA phosphodiesterase 1 (TDP1): qHTS in cells in absence of CPT; DT40 Tdp1-/- hTDP1 cells, no CPT, ATP luminescence, 48 h; Potency, µM (doses to about 46.2 µM), without a hit: at the top dose activity change, negative = growth inhibition, hits mostly inhibitors; 420,000 tested, 15% active; note: potency is the fitted concentration of half-maximal effect; nearly all actives have a fitted effect of over 55% in size
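DT40 Tdp1-/-;hTDP1 cells, no CPT (DMSO vehicle only), 400 cells/well; compounds pin-transferred; ≥48 hr, 37 °C; CellTiter-Glo 30 min RT dark, luminescence read.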
An asterisk follows results filed as active; ? = inconclusive; . = no result shown. An excerpt weighted towards active compounds, which were near 19% of everything screened. Unless noted, calls come from the whole dose curve; as a rule, active = well fitted curve in the direction sought with a large enough effect; inconclusive = small, poorly fitted or top-dose-only effect, or another doubt; inactive = no such curve, though single readings can be large; an effect the other way counts as inactive or inconclusive. Unless noted, % is set by controls: 0 for no effect and ±100 for the full control effect.

SMILES	HT1080-NT tox	HT1080 IDH1KD tx	DT40 TDP1 CPT	IL-1B inflam inh	TDP1 cell noCPT
O=C(Nc1ncc(Cc2cccc(Cl)c2)s1)c1ccc([N+](=O)[O-])cc1	-21%	?	?	-19	8.2µM*
Cc1ccc(CN(Cc2ccco2)C(=O)COc2ccc(C)c(C)c2)cc1	.	.	23µM*	.	16µM*
COc1cc(-c2cc(-c3ccc(O)cc3)nc(N)c2C#N)ccc1O	?	?	-96%	-65*	?
COC(=O)c1c(NC(=O)COC(=O)c2ccc(NC(=O)CC#N)cc2)sc2c1CCCCC2	-9%	-14%	-24%	11	?
Cc1ccnc(NC(c2ccccn2)c2c(C)[nH]c3ccccc23)c1 (stereo unspecified)	-15%	?	?	-106*	?
Clc1cccc(Cl)c1C1Nc2cccc3cccc(c23)N1	?	?	?	-26	?
O=C1C[C@@H]2c3c(cccc3CN1Cc1ccccc1F)C[C@@H](O)[C@H]2O	13%	9%	-1%	28	-3%
Cc1cccc(N=C2NN=C(c3ccc4c(c3)OCCO4)CS2)c1	?	?	-8%	-3	-12%
COc1ccc(/C=N/Nc2cc(C)nc3ccc(OC)cc23)c(OC)c1	23µM*	5.2µM*	12µM*	-104*	5.8µM*
O=c1cc(CN2CCCC2)c2c(ccc3ccccc32)o1	14%	11%	-3%	8	-4%
COc1cccc(CNc2ccc(N3CCCCC3)cc2)c1OC	-5%	-14%	26µM*	-3	?
COCc1cccc(C2=CC(=O)C[C@H](c3ccc(OC)cc3)C2)c1	7%	5%	-23%	-16	-16%
CC(C#N)(CCc1ccccn1)CCc1ccccn1	8%	-2%	10%	21	-21%
O=C(c1cc(-c2ccccc2Cl)on1)N1CCCC1	-12%	-7%	5%	25	-13%
COc1ccc(-c2csc(C(O)c3ccc(OC)cc3)n2)cc1 (stereo unspecified)	?	?	?	14	?
Cc1cccc(C)c1NC(=O)C(c1ccc(Cl)cc1Cl)N1CCCCC1 (stereo unspecified)	3%	-3%	18µM*	?	29µM*
COc1ccc(-c2c3c(nc4sc(C(=O)Nc5ccc(F)cc5)c(N)c24)CC(C)(C)CC3=O)cc1	.	.	?	.	15µM*
COC(=O)c1ccc2nc(C3CCCCC3)c(Cc3cccc(Cl)c3)n2c1	?	?	?	12	16µM*
O=C(Nc1cc(-c2nc3ccccc3o2)ccc1Cl)c1ccc(N2CCCCC2)c([N+](=O)[O-])c1	.	.	?	.	18µM*
O=C(c1ccc2c(c1)N(Cc1cccc(Cl)c1)C(=O)c1ccccc1S2(=O)=O)N1CCN(c2ccccn2)CC1	?	-16%	?	-2	13µM*
COC(=O)c1ccccc1N/C=C1\CCc2c(c(C)nn2-c2ccccn2)C1=O	-2%	0%	16µM*	3	?
COc1ccc(S(=O)(=O)N2CCN(Cc3cccc(Cl)c3)CC2)cc1	-2%	-1%	?	-14	?
